TDP1 cell CPT – qHTS for Inhibitors of human tyrosyl-DNA phosphodiesterase 1 (TDP1): qHTS in cells in presence of CPT. Potency, µM (titrated, usually from 46.2 µM), for inactives: at the highest dose activity change, negative = growth inhibition, usual class: inhibitors. chicken DT40 Tdp1-/-;hTDP1 cells + 20 nM CPT, ATP luminescence, 48 h. 12% of 420,000 active; note: potency is the fitted concentration of half-maximal effect; nearly all actives have a fitted effect of over 55% in size
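Chicken DT40 Tdp1-/- cells complemented with human TDP1, 400 cells/well, exposed to compounds plus 20 nM camptothecin for at least 48 h at 37 C; viability read as ATP content by CellTiter-Glo luminescence.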
12-LOX inh – Primary qHTS assay for inhibitors of human arachidonate 12S-lipoxygenase (ALOX12): Round 2. Potency, µM (highest dose often 108 µM), for inactives: top-dose activity change, negative = inhibition, usual class: inhibitors. Polyunsaturated fatty acid lipoxygenase ALOX12 (Homo sapiens), P18054. purified 12hLO, xylenol orange hydroperoxide absorbance. 1.1% of 580,000 active; note: potency is the fitted concentration of half-maximal effect
Target sequence (P18054 whole entry, looked up): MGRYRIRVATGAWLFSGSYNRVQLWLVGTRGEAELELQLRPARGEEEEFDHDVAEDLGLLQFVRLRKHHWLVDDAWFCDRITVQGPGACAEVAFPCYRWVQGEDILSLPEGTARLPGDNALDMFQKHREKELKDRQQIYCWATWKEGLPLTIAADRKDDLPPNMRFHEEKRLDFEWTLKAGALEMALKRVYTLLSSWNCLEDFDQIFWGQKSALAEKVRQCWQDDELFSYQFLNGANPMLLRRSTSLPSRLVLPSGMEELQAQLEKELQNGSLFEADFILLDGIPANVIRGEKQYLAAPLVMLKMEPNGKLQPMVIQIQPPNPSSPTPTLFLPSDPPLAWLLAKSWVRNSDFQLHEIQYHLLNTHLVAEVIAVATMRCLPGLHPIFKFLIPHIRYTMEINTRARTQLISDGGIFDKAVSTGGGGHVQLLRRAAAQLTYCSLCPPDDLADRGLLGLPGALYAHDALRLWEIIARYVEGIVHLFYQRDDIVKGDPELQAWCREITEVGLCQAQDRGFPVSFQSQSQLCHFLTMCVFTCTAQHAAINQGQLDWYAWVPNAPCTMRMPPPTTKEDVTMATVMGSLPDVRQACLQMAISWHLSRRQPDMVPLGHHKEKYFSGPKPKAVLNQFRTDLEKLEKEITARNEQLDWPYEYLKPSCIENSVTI
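Purified human 12hLO (150 nM final) in 25 mM Hepes, 0.01% Triton X-100, pH 7.0 was preincubated 15 min at room temperature with compound. Then 40 uM arachidonic acid was added, 30 min. Hydroperoxide was read by Fe-XO absorbance ratio 573/405 nm.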
HT1080NT lethal – qHTS for induction of synthetic lethality in tumor cells producing 2HG: qHTS for the HT-1080-NT fibrosarcoma cell line | HT-1080-NT fibrosarcoma viability, CellTiter-Glo ATP luminescence, 48 h | Potency, µM (titrated, usually from 46.1 µM), for the others: top-dose activity, negative = less viability, actives largely listed as cytotoxic | 1.6% of 360,000 active | AID 686970, 2013;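 note: NT is the 2HG producing partner of a matched IDH1 knockdown line; potency is the fitted concentration of half-maximal effect; 0% = DMSO-treated cells and -100% = media-only wells without cells; nearly all actives have a fitted effect of over 55% in size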
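Toxicity toward the 2HG-producing NT line was scored as %Activity, normalised to DMSO and no-cell wells, from CellTiter-Glo luminescence after 48 hours' treatment.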
DT40 TDP1 no CPT – qHTS for Inhibitors of human tyrosyl-DNA phosphodiesterase 1 (TDP1): qHTS in cells in absence of CPT; DT40 Tdp1-/- hTDP1 cells, no CPT, ATP luminescence, 48 h; Potency, µM (highest dose often 46.2 µM), inactives show top-dose activity change, negative = growth inhibition, usual class: inhibitors; 15% of 420,000 active; AID 686978, 2013; note: potency is the fitted concentration of half-maximal effect; nearly all actives have a fitted effect of over 55% in size
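Cells were dispensed at 400 per well, compounds added by pin tool, plates incubated ≥48 hr at 37 °C, then CellTiter-Glo added for 30 min at room temperature before luminescence reading. Line: DT40 Tdp1-/- complemented with hTDP1; camptothecin omitted.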
HT1080 IDH1KD tx – qHTS for induction of synthetic lethality in tumor cells producing 2HG: qHTS for the HT-1080-IDH1KD cell line | 2% of 360,000 active | Potency, µM (highest dose often 46.1 µM), for inactives: top-dose activity, negative = toxicity, usual class: cytotoxic | HT-1080 IDH1 knockdown viability, ATP luminescence, 48 h | AID 686971, 2013;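 note: potency is the fitted concentration of half-maximal effect; 0% = DMSO wells and -100% = cell-free medium wells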
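% activity derives from luminescence (CellTiter-Glo), normalised to DMSO and no-cell wells. HT-1080-IDH1KD cells, 750/well, had 48 h compound exposure at 37 °C.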
IL1B secr inh – qHTS for Inhibitors of Inflammasome Signaling: IL-1-beta AlphaLISA Primary Screen. activity change, % at 57.5 µM. AID 743279, 2014. 4.7% of 360,000 active. THP-1 LPS/ATP IL-1B secretion, AlphaLISA, 16 h; hits give low values; in the data active = activity change below about -50%; inconclusive = mostly about -30% to -49%
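Secreted IL-1B measured by AlphaLISA bead assay after 16 h compound exposure of THP-1 cells; compounds (final up to 57.5 uM) added 1 h before LPS (250 ng/mL) and ATP (1.25 mM) stimulation; lower signal means less secretion.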
Active calls of the source: *; ? = inconclusive; . = no result shown; ! = not active in a repeat; [ ] = remark or other dose. The entries come from a sample that favours hits as a whole. Unless noted, calls come from the whole dose curve; as a rule, active = well fitted curve in the direction sought with a large enough effect; inconclusive = small, poorly fitted or top-dose-only effect, or another doubt; inactive = no such curve, though single readings can be large; an effect the other way counts as inactive or inconclusive. Unless noted, % is set by controls: 0 for no effect and ±100 for the full control effect.

SMILES | TDP1 cell CPT | 12-LOX inh | HT1080NT lethal | DT40 TDP1 no CPT | HT1080 IDH1KD tx | IL1B secr inh
NCCCC[C@H]1CNC(=S)N1CC1(c2ccccc2)CC1 | ? | 9% | 6% | -24% | 7% | 5
Clc1ccc(C2=C3CCCCn4c(-c5ccccc5)c[n+](c43)C2)cc1 | ? | -2% | ? | ? | ? | -17
CC(C)c1ccc(OCC(=O)NC2CC(C)(C)NC(C)(C)C2)c(Br)c1 | ? | -4% | -27% | ? | ? | -62*
C[C@H](CO)N1C[C@H](C)[C@@H](CN(C)C(=O)Nc2ccc3c(c2)OCO3)Oc2c(NC(=O)Nc3ccc4c(c3)OCO4)cccc2C1=O | 16µM* | -1% | 0% | 23µM* | -8% | -11
CN(C)CCCN(C(=O)c1cccs1)c1nc2cc3c(cc2s1)OCO3 | -18% | 0% | -12% | ? | 2% | -10
CCCNC(=O)C(C)NC(=O)C1CCN(c2nc3ccccc3o2)CC1 (stereo not drawn) | . | 55% | . | . | . | .
COc1ccc(S(=O)(=O)N2CCCN(CC(=O)Nc3ccc(OC)cc3OC)CC2)cc1 | ? | -19% | . | 12µM* | . | .
O=c1cc(Cc2nnc(SCc3ccccc3)n2-c2ccc(Cl)cc2)[nH]c(=O)[nH]1 | -3% | ? | 0% | 29% | 2% | 7
O=C(Nc1ccc(-c2nnc3n2CCCC3)cc1)c1ccc2c(c1)OCO2 | . | 6% | . | . | . | .
CCOc1ccc(C=Nc2ccc(/C=C/c3ccnc4ccccc34)cc2)cc1OCC | 16µM* | . | . | 10µM* | . | .
O=c1c2cnc3nc(-c4ccncc4)nn3c2ccn1CCN1CCCCC1 | . | -5% | . | . | . | .
COc1ccc(-c2cn3c4ccccc4nc3n2CCCN2CCCCC2)cc1 | . | -131% | . | . | . | .
CCOC(=O)c1ccc(N2C(=O)c3[nH]nc(-c4ccc(OC)cc4)c3C2c2cccc(O)c2)cc1 (stereo not drawn) | 18µM* | 0% | . | 21µM* | . | .
COCCNc1nc(NCc2ccc(C)cc2C)c2sccc2n1 | 15µM* | ? | -11% | 15µM* | -29% | 2
c1ccc2c(c1)ccn1c(Cc3ccsc3)c(C3CCCCC3)nc21 | 18µM* | ? | -18% | 15µM* | ? | 11
Cc1ccc(-c2noc(CN3CCN(C(c4ccccc4)c4ccccc4)CC3)n2)cc1 | ? | -13% | -9% | ? | -16% | 2
Cc1nn(CCCC(=O)NCc2ccc(F)cc2)c(C)c1[N+](=O)[O-] | -14% | -11% | 0% | -21% | 4% | 21
CCSc1nc(-c2ccccc2)nc2c1Cc1c(CO)cnc(C)c1O2 | -9% | -6% | . | -2% | . | .
O=C(Nc1ccncc1)Nc1cccc(Cl)c1Cl | 23µM* | 0% | -24% | ? | -21% | -22
COc1ccc(C(=O)NCCNc2nc3c(C)cccc3cc2C#N)cc1 | ? | ? | 1% | 21µM* | 1% | ?
Cc1ccc(-n2nnnc2C(Cl)(Cl)c2nnnn2-c2ccc(C)cc2)cc1 | 2.9µM* | ? | ? | 2.6µM* | 5.6µM* | -78*
CC1=C(C(=O)Nc2ccccc2)C(c2ccccn2)n2nc(SCc3ccccc3)nc2N1 (stereo not drawn) | 5.2µM* | -28% | . | ? | . | .
Cc1cccc(NC(=O)C2CCN(S(=O)(=O)c3c(C)c(C)cc(C)c3C)CC2)n1 | 15µM* | -18% | -25% | 16µM* | ? | -89*
N[S+](=O)([O-])c1ccc2c(c1)OCCN(Cc1ccccc1Cl)C2 | . | 58%[176 µM] | . | . | . | .
O=C(NCc1cccc(C(F)(F)F)c1)C1CC2Cn3c(nc4ccccc43)C2N1Cc1ccccc1 (stereo not drawn) | -90% | ? | 0% | 13µM* | -5% | -9
SMILES | TDP1 cell CPT | 12-LOX inh | HT1080NT lethal | DT40 TDP1 no CPT | HT1080 IDH1KD tx | IL1B secr inh
CCOC(=O)c1cnc2c(C)cccc2c1NCCc1ccc(OC)c(OC)c1 | 16µM* | 5% | -28% | 23µM* | ? | -6
Cc1ccc(NC(=O)c2cccc3c2C(=O)N(C2CCCCC2)C3)c(Cl)c1 | 18µM* | . | -3% | -29% | 4% | .
CC(C)Cn1c(-c2ccco2)n[nH]c1=S | -5% | 10µM* | ? | -4% | ? | 14
CCCCCCOc1ccc(/C(C)=N/NC2=NCCN2)cc1[N+](=O)[O-] | ? | -14% | -23% | 10µM* | -11% | -92*
O=C(c1ccc(C2CCCNC2)cc1)N1CCC(Oc2cccc(F)c2)CC1 (stereo not drawn) | . | 3% | . | . | . | .
Cc1ccc(-c2cc(C(=O)O)c3cc(C)cc(C)c3n2)c(C)c1 | . | 0% | . | . | . | .
CC1=C(C(=O)Nc2ccc(C)cc2C)C(c2ccccc2F)n2nc(SCC(=O)c3ccc(C)cc3)nc2N1 (stereo not drawn) | 18µM* | -21% | . | 15µM* | . | .
Cc1ccccc1OCC(=O)NNC(=O)Cn1[nH]c(=O)c2ccccc2c1=O | 8.2µM* | 1% | -5% | ? | -21% | 22
O=C(NC(NC1CCS(=O)(=O)C1)C(=O)c1cccs1)c1ccccc1 (stereo not drawn) | 0% | 8% | 3% | 2% | 10% | 13
COc1ccc(NC(=O)N2CCC3(CC2)N(CC2CC2)C(=O)CS3=O)cc1 (stereo not drawn) | . | 11% | . | . | . | .
Cc1[nH]c2ccccc2c1C(c1c[nH]c2ccccc12)c1c(C)[nH]c2ccccc12 | ? | . | . | 16µM* | . | .
CCN(CC)/C(Sc1ccccc1)=C(\C(Cl)=C(Cl)Cl)[N+](=O)[O-] | ? | -18% | 27% | ? | 15% | -89*
COc1ccc(-c2cc(N3CCCC(NC(=O)c4cc(OC)cc(OC)c4)C3)n[nH]2)cc1 (stereo not drawn) | . | 5% | . | . | . | .
O=C(Nc1ccc(Oc2ccc(NC(=O)Nc3ccccc3Cl)cc2)cc1)Nc1ccccc1Cl | 18µM* | 23% | -1% | 21µM* | -17% | -8
COc1ccc(Cc2nn3c(-c4cc(OC)c(OC)c(OC)c4)nnc3s2)cc1 | ? | 0% | -5% | ? | 5% | -12
CCN(C(=O)c1cccs1)c1nc(-c2ccc(OC)cc2)cs1 | -3% | 11% | ? | ? | 0% | -20
CC(C)NC(=O)NC1=C(C#N)C(C)(C)Cc2ccccc21 | . | 12% | . | . | . | .
COc1ccc(OC)c(Nc2nc(-c3ccc(C)cc3)nc3ccccc23)c1 | ? | -2% | . | -28% | . | .
CCc1cc(=O)oc2c3c(cc(OCC(=O)NCc4ccccn4)c12)OC(C)(C)CC3 | 23µM* | 9% | 0% | ? | -3% | -22

Screening data deposited in PubChem by National Center for Advancing Translational Sciences (NCATS).
